Only a selection was taken, and hits are over-represented in it overall.
Pf Dd2 inh – inhibitors of Plasmodium falciparum Dd2 growth. P. falciparum Dd2 growth, SYBR Green, 72 h. Potency, µM (top dose mostly 28.9 µM), for inactives: top-dose activity, negative = inhibition, most hits filed as inhibitors. actives 4.3% (n = 120,000); active = well fitted inhibition curve with a large enough effect;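 note: plate controls were DMSO vehicle for no effect and reference drug for full effect; nearly all actives have a fitted effect of over 65% in size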
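Readout: SYBR Green fluorescence, 485 nm excitation, 535 nm emission, after ~16 h lysis at 37C. Before that, Dd2-infected red cells (2.5% hematocrit) grew 72 h with compound, 29 uM top final concentration.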
* marks the source's active call; other numbers are inactive results; i = inactive; [ ] = remark or other dose. Potency is the fitted concentration of half-maximal effect.

SMILES	Pf Dd2 inh
CSCC(=O)N[C@H]1CCN2C(=O)c3cc(-c4ccsc4)ccc3NC(=O)[C@H]12	-9%[44.1 µM]
Cc1cnc(C2CCC2)n1C1CCN(C(=O)C2(c3ccccc3)CC2)CC1	13µM*
O=C1NCCCN1C1CCN(Cc2ccc(F)cc2)CC1	-2%[44.1 µM]
O=C(c1ccncc1)N1CC2CCC(C1)N2Cc1cccc(-c2ccc(F)cc2F)c1	-9%
COc1cccc(CN2CCCC(c3nc(-c4cccnc4)no3)CCNC(=O)CC2)n1 (stereo not given)	-14%
Cc1ccc(C)c(C(=O)Nc2ccc3c(N4CCCC4)ncnc3c2)c1	2.5µM*
C=CCOc1cccc(-c2nnc(CCC(=O)NCCCOC)c(=O)[nH]2)c1	i
CC(C)Oc1ccc(C(=O)N2CCC3(CC2)C(=O)N(C)c2ccccc23)cc1	8.9µM*
Cc1ccc(NC(=O)N2CCCC(Cn3c(C4CC4)nc4cccnc43)C2)c(C)c1 (stereo not given)	-14%
CN(Cc1ccccn1)c1ccc(-c2nc(Cc3ccc(F)cc3)no2)cn1	-27%
COc1ccc(NC(=O)[C@@H]2C[C@@H](c3ccc(F)cc3)N([S+](=O)([O-])c3ccccc3)C2)cc1	8.9µM*
CCN1CCN(CCCN2CC3(CCN(c4ncccc4F)CC3)OC2=O)CC1	-10%
COC(=O)c1ccc2c(=O)n(CCCCCC(=O)N3CCN(c4cc(Cl)ccc4C)CC3)c(=O)[nH]c2c1	10µM*
CN1CCN(C(=O)c2cnn(-c3ccc(F)cc3F)c2C2CCN(C(=O)OC(C)(C)C)CC2)CC1	16%
CCOc1ccc(NC(=O)C2CCN(c3nnc(C)c4c(C)n(-c5ccccc5)nc34)CC2)cc1	4%
COc1ccc(CCNC(=O)Cn2nc3n(c2=O)CCCC3)cc1OC	8%
COc1ccc(-c2ccnc(N[C@H]3CO[C@H]4[C@@H]3OC[C@H]4OC(=O)Nc3cccc(C(C)=O)c3)n2)cc1	-28%
CCN(CC)C(=O)c1ccccc1NC(=O)c1cccc(S(=O)(=O)N2CCC(C)CC2)c1	52%[5.79 µM]
COc1ccc(S(=O)(=O)c2c(C(=O)c3ccc(C)c(C)c3)cnc3ccc(F)cc23)cc1	-22%
Cc1ccc(-n2ncc(C(=O)N3CCN(c4ccccc4F)CC3)c2C2CCN(C(=O)OC(C)(C)C)CC2)cc1C	3%
Cc1ccc(OC(C)c2nc(-c3cccnn3)no2)cc1C (stereo not given)	-20%
COc1cc2c(cc1Cn1cc(-c3nccn3C)nn1)CCC2	-17%
OCC1(Cc2cccc(Cl)c2)CCCNC1 (stereo not given)	11µM*
O=C(Nc1ccc2nc(SCCOc3ccccc3)sc2c1)c1cccs1	3.2µM*
COc1ccccc1-c1nc2nccc(-c3ccsc3)n2n1	i
SMILES	Pf Dd2 inh
Cc1ccc(S(=O)(=O)c2nc(-c3ccco3)oc2SCC(C)C)cc1	7%
COc1cccc(CNC(=O)[C@@H]2C[C@@H](O)CN2C2CCN(C(=O)c3ccncc3)CC2)c1	-19%
CC(=O)N1CCC(N2CCC[C@H]2c2nc(-c3ccc(-n4ccnc4)nc3)no2)CC1	-21%[44.1 µM]
CCc1noc(C)c1C(=O)N[C@H]1CCOC[C@H]1C1CCOCC1	-4%
O=C1c2c(nc(COc3ccc4c(c3)OCO4)n2Cc2ccccc2)NCCN1Cc1cccc(Cl)c1	-14%
Cc1ccc(C2Cn3nnc(C(=O)N4CCN(C(=O)c5ccccc5)CC4)c3CO2)cc1 (stereo not given)	i
CCOC(=O)c1c(NC(=O)c2ccc(S(=O)(=O)N(C)C)cc2)sc2c1CCN(C)C2	i
O=C1NCc2ccccc2CC12CCCN(Cc1ccnc3ccccc13)C2 (stereo not given)	-22%
Cc1noc(C)c1CC(=O)NC1CCCc2c1[nH]c1c(Cl)cccc21 (stereo not given)	7.9µM*
COCc1cc(C)nc2sc3c(c12)NC(c1ccccc1C(=O)O)N(c1ccc(OC)cc1)C3=O (stereo not given)	i
CNC(=O)[C@@H]1CN(C(=O)c2cc3cc(OC)ccc3[nH]2)C[C@H]1CO	-5%
CCc1cc(=O)n(CC(=O)Nc2ccc(OC)c(OC)c2)c(-c2cccc(F)c2)n1	i
CC(C)(C)c1ncc(C(=O)N2CCc3[nH]cnc3C2c2ccccn2)c(=O)[nH]1 (stereo not given)	-1%
CC1(C)CN(C(=O)c2ccccc2Oc2ccccc2)CC1(C)O (stereo not given)	18%
COCC1CN(C)CC12CCN(C(=O)Cn1c(=O)oc3ccccc31)CC2 (stereo not given)	-7%
CCOc1ccc(CN2CCN(c3cc(C)nc(NC)n3)CC2CCO)cc1 (stereo not given)	-20%
CC(=O)N1CCc2c(sc3c2c(=O)n(-c2ccccc2C)c(=O)n3Cc2cccc(F)c2)C1	-16%
O=C(NCc1ccc(F)cc1)c1nc(-c2ccc(Cl)nc2)c2cnccn12	7.9µM*
Cc1ccc(C(=O)N2CCC3(CC2)CC(N(Cc2ccccc2)C2CC2)CCO3)cc1 (stereo not given)	i
Cc1ccc(NC(=O)CC2CCOCC2)cc1F	8%
CS(=O)(=O)CC(O)c1cc2n(n1)CCN(CCOCc1ccccc1)C2 (stereo not given)	1%
Cc1ccccc1Nc1c(-c2ccc(Br)cc2O)nc2sccn12	2.5µM*
OCCOCCn1cnc(-c2ccccc2)c1-c1ccccc1Cn1cccn1	-11%
COc1ccc(C2Cn3nnc(-c4nc(-c5ccc(F)cc5)no4)c3CO2)cc1 (stereo not given)	i
O=C(CSc1n[nH]c(-c2ccccc2)n1)N1CCN(c2ccc(F)cc2)CC1	5%
SMILES	Pf Dd2 inh
COc1ccccc1-c1ncc(CN2CCCC3(CCNCC3)CC2)cn1	7%
COc1cc(=O)n2c(c1C(=O)Nc1ccc(F)c(Cl)c1)CCCC2	51%
CCNC(=O)NCCc1ncc(C)n1CC1CC1	3%
CNC(=O)C1(N2CCC[C@H]2C(=O)N2CCC(C)CC2)COC1	-6%[44.1 µM]
COCCN1CCC(N2CCN(S(=O)(=O)c3cccc(C)c3)CC2)C1=O (stereo not given)	i
COc1ccc(C(=O)N2CCCC(c3nc(-c4cccnc4)no3)CCNC(=O)CC2)c(OC)n1 (stereo not given)	i
Cc1ncccc1C(=O)N1CC(Oc2ccc(-c3nc(-c4ccccc4)no3)cc2)C1	-25%[5.79 µM]
CSc1ccc(-c2nc(CN3CCCC(CO)C3)c(C)o2)cc1 (stereo not given)	i
CCCN(CC1CC1)C(=O)CCC1CCCN(S(=O)(=O)c2ccc(C)cc2)C1 (stereo not given)	-20%
COCCN[C@@H]1C[C@@H]2c3[nH]c4ccccc4c3C[C@@H](C(=O)OC)N2[C@H](c2cccc(OC)c2)C1	5µM*
CC1=C[C@@H](CN2CCC(C(N)=O)CC2)[C@H](C(C)C)C[C@H]1Cc1nnc(-c2ccccc2F)o1	i
COc1cccc(CC(=O)N2CCCn3nc(C)c(-c4ccccc4-c4ccccc4)c32)c1	10µM*
COc1ccc(/C=C/C(=O)Nc2nc3n(n2)C(c2ccc(F)cc2)C=C(c2ccccc2)N3)cc1 (stereo not given)	8.9µM*
OC1(CN2CCN(C(c3ccccc3)c3ccccc3)CC2)CNCCOC1 (stereo not given)	6.3µM*
Cc1nn(-c2ccc(C(C)(C)C)cc2)c(C)c1[C@@H]1C=C[C@@H](NC(=O)c2cccs2)C1	-7%[44.1 µM]
CCC(C)C(=O)Nc1c(C(=O)OC)n(CC2CCCO2)c2ncc(NC(C)CC(C)(C)O)cc12 (stereo not given)	-8%
CC(=O)N1CCc2c(sc3c2c(=O)n(-c2ccccc2)c(=O)n3CC(=O)Nc2ccccc2)C1	12%
CN(Cc1cccc(C(F)(F)F)c1)C(=O)C1(C)CCOCC1	10%

Assay outcomes as filed in PubChem BioAssay.
